Where “and” joins values, the source holds several entries; their conditions need not be identical. Equal values may be shown once. Records with an inconclusive call do not appear. Entries that show only a call come without a potency. Calls of active or inactive are those of the source. The call rests on the fitted dose curve; in most records, active means well fitted curve in the direction sought with a large enough effect in the repeat runs; inconclusive means weak or mixed curves; inactive means no such curve, though single readings can be large; an effect the other way counts as inactive or inconclusive.
Tests used:
[1] = molecular target: Cytochrome P450 2C19 (Homo sapiens) (UniProt P33261); assay: Cytochrome P450 Family 2 Subfamily C Member 19 (CYP2C19) small molecule antagonists: luciferase reporter qHTS assay (AID 1671197); details: P450-Glo CYP2C19 enzyme, luciferin luminescence, 1 h; series mostly up to 52.9 µM; further: nearly all actives have a fitted effect of over 65% in size
Chain of Cytochrome P450 2C19 (Homo sapiens) (P33261 whole entry, looked up): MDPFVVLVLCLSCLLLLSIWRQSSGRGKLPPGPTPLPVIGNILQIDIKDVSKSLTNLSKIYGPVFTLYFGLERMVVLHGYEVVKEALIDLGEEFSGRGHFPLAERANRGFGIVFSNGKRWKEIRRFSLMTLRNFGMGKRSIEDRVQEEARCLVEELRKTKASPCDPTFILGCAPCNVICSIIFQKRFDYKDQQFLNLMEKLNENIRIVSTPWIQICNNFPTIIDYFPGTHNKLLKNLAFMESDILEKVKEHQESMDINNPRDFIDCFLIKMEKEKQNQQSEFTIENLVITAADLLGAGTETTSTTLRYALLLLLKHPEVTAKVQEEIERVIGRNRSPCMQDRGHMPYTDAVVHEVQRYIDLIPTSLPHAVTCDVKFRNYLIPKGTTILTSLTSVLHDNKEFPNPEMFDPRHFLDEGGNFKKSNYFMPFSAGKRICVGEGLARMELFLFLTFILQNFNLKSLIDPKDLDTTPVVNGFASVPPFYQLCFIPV
How it was run: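 Compounds were tested on CYP2C19 activity via proluciferin conversion to luciferin. The 37C, 1 h reaction followed NADPH addition; detection reagent stopped it.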

[2] = molecular target: Cytochrome P450 1A2 (Homo sapiens) (UniProt P05177); assay: Cytochrome P450 Family 1 Subfamily A Member 2 (CYP1A2) small molecule antagonists: luciferase reporter qHTS assay (AID 1671199); details: P450-Glo CYP1A2 enzyme, luciferin luminescence, 1 h; series mostly up to 53 µM; further: nearly all actives have a fitted effect of over 50% in size
Chain of Cytochrome P450 1A2 (Homo sapiens) (P05177 whole entry, looked up): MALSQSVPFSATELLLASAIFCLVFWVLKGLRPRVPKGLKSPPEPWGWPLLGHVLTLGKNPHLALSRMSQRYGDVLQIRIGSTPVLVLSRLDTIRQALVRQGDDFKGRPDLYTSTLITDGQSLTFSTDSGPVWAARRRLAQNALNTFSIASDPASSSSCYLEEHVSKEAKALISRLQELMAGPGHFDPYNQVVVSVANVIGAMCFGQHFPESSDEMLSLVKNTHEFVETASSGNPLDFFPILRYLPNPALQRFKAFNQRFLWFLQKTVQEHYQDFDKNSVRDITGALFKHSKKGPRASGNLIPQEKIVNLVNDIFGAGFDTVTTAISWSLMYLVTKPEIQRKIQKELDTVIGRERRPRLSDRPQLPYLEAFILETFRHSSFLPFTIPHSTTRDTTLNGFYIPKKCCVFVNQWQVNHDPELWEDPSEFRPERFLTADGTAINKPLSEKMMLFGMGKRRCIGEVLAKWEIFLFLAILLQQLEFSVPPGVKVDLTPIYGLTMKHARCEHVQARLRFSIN
How it was run: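 Quantitative high-throughput format using the P450-Glo CYP1A2 system. Reaction initiated by NADPH regeneration solution, 1 h at room temperature, then stopped with detection reagent; luminescence measured 20 min later.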

[3] = molecular target: Voltage-gated inwardly rectifying potassium channel KCNH2 (Homo sapiens) (UniProt Q12809); assay: Human Ether-a-go-go-Related Gene (hERG) channel small molecule antagonists: fluorescence cell-based qHTS assay (AID 1671200); details: hERG-U2OS cells, FluxOR thallium flux fluorescence; series mostly up to 76.8 µM; further: nearly all actives have a fitted effect of over 50% in size
Chain of Voltage-gated inwardly rectifying potassium channel KCNH2 (Homo sapiens) (Q12809 whole entry, looked up): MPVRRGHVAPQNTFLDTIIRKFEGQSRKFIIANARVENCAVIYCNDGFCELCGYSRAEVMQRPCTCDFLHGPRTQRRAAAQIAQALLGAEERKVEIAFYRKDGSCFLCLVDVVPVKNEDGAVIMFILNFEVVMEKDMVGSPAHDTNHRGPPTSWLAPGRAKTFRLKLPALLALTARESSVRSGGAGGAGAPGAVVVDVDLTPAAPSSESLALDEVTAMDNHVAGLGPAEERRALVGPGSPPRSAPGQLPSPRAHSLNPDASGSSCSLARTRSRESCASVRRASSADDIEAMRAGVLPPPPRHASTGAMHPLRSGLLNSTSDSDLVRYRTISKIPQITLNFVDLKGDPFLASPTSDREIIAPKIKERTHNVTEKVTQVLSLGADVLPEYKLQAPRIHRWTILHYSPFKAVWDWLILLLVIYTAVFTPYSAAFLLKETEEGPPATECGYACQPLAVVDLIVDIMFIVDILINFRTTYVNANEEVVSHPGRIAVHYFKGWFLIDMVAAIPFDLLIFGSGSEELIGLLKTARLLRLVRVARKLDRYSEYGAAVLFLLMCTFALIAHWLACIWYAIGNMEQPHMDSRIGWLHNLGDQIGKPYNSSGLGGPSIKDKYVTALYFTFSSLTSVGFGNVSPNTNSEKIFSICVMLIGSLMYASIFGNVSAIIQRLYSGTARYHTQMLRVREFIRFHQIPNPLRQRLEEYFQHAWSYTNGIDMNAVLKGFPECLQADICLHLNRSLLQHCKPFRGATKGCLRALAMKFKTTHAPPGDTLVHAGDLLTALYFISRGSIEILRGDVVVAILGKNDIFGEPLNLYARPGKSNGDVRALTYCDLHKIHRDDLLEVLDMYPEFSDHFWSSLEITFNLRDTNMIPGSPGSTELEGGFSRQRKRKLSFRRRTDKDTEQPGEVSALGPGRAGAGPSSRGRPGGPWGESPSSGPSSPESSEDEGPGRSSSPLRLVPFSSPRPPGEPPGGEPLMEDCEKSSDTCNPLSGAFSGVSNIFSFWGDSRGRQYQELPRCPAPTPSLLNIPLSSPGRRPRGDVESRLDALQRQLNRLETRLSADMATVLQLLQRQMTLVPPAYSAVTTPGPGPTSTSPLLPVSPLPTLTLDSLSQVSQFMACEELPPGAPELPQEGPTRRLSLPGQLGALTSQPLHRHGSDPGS
How it was run: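 U2OS cells expressing the channel were plated at 1000 cells/well, incubated overnight at 37 C, then loaded with FluxOR II thallium-sensitive dye for 1 h at room temperature in the dark, with a further 10 min at room temperature before stimulation.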

[4] = molecular target: Cytochrome P450 3A4 (Homo sapiens) (UniProt P08684); assay: Cytochrome P450 Family 3 Subfamily A Member 4 (CYP3A4) small molecule antagonists: luciferase reporter qHTS assay (AID 1671201); details: P450-Glo CYP3A4 enzyme, luciferin luminescence, 1 h; series mostly up to 115 µM; further: nearly all actives have a fitted effect of over 50% in size
Chain of Cytochrome P450 3A4 (Homo sapiens) (P08684 whole entry, looked up): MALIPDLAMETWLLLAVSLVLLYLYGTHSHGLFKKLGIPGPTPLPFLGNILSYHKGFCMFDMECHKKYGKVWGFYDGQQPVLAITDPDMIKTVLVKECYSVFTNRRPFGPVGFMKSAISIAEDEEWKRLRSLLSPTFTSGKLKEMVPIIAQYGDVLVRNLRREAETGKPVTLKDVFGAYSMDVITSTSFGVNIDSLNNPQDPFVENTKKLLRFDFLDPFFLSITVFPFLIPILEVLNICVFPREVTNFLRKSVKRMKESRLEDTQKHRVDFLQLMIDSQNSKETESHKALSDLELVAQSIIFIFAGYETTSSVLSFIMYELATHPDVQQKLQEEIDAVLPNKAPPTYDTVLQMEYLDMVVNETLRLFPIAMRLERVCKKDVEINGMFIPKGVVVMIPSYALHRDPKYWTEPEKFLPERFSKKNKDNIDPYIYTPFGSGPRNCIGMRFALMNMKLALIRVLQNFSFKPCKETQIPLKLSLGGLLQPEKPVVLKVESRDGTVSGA
How it was run: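 P450-Glo CYP3A4 system with proluciferin substrate; compounds preincubated 10 min RT with enzyme-substrate mix, then NADPH regeneration added for 1 h RT. Detection reagent 20 min, luminescence read as relative luminescence units.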

[5] = molecular target: Cytochrome P450 2C9 (Homo sapiens) (UniProt P11712); assay: Cytochrome P450 Family 2 Subfamily C Member 9 (CYP2C9) small molecule antagonists: luciferase reporter qHTS assay (AID 1671198); details: P450-Glo CYP2C9 enzyme assay, luciferin luminescence; series mostly up to 53 µM; further: nearly all actives have a fitted effect of over 50% in size
Chain of Cytochrome P450 2C9 (Homo sapiens) (P11712 whole entry, looked up): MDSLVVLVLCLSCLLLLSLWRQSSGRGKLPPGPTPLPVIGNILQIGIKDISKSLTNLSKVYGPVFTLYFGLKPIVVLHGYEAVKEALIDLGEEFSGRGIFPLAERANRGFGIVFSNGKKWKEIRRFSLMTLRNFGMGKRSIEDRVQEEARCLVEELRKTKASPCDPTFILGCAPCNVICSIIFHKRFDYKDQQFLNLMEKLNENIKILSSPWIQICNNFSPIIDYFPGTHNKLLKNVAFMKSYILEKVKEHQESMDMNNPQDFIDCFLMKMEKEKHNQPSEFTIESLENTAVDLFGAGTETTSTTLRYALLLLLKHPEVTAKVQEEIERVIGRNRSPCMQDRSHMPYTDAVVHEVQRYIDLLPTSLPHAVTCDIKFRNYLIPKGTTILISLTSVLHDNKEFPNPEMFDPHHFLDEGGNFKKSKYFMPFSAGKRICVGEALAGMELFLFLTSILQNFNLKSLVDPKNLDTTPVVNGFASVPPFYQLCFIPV
How it was run: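 CYP2C9 activity was measured with a P450-Glo proluciferin substrate. Enzyme–substrate mix was held with compound for 10 min at room temperature, then NADPH regeneration solution was added for 1 h at 37C. Luciferin product was read as luminescence.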
Potency means the concentration at half of the fitted maximal effect.

| SMILES | Potency [1] | Potency [2] | Potency [3] | Potency [4] | Potency [5] |
| --- | --- | --- | --- | --- | --- |
| N=C1N=C(N)c2cc3ccccc3cc21 | 79.6 µM (active) | 1.78 µM (active) | – | – | – |
| CCc1oc2ccccc2c1C(=O)c1cc(Br)c(O)c(Br)c1 | inactive | inactive | 10.7 µM (active) | inactive | – |
| CCCCCCCCCCCCCCCCCC[N+](C)(C)C | 89.6 µM (active) | – | – | 71.2 µM (active) | 63.5 µM (active) |
| CNCc1cc(F)ccc1Oc1ccc(Cl)c(Cl)c1 | 2.52 µM (active) | 1 µM (active) | – | – | – |
| C[C@H](CCC(=O)O)[C@H]1CC[C@H]2[C@@H]3CC[C@@H]4C[C@H](O)CC[C@]4(C)[C@H]3CC[C@]12C | – | inactive | inactive | – | – |
| On1ccccc1=S | – | – | inactive | – | – |
| OCCN(CCO)c1nc(N2CCCCC2)c2nc(N(CCO)CCO)nc(N3CCCCC3)c2n1 | – | – | inactive | – | – |
| CN(C)[C@@H]1C(=O)C(C(N)=O)=C(O)[C@@]2(O)C(=O)C3=C(O)c4c(O)ccc(Cl)c4[C@@H](O)[C@H]3C[C@@H]12 | – | inactive | inactive | inactive | – |
| [Cl][Au]([Cl])[Cl] | – | – | inactive | – | – |
| CC(C)(C)NC(=O)[C@@H]1C[C@@H]2CCCC[C@@H]2CN1C[C@@H](O)[C@H](Cc1ccccc1)NC(=O)[C@H](CC(N)=O)NC(=O)c1ccc2ccccc2n1 | – | – | 22.2 µM (active) | – | 40.4 µM (active) |
| N#CSc1ccc(N)c([N+](=O)[O-])c1 | – | 1.6 µM (active) | inactive | – | 40.2 µM (active) |
| COc1ccc(CN2CCN(C(c3ccc(F)cc3)c3ccc(F)cc3)CC2)c(OC)c1OC | – | inactive | 0.674 µM (active) | – | 11 µM (active) |
| Oc1c(Cl)cc(Cl)c2cccnc12 | – | – | inactive | – | – |
| Cc1onc(-c2ccccc2Cl)c1C(=O)N[C@@H]1C(=O)N2[C@@H]1SC(C)(C)[C@@H]2C(=O)O | – | – | inactive | – | – |
| N#CC1(c2ccc(F)cc2)CCC(=O)CC1 | – | inactive | inactive | inactive | inactive |
| COc1cc(-c2ccc(N=C=O)c(OC)c2)ccc1N=C=O | – | inactive | inactive | – | inactive |
| CCc1cc(Cc2cc(CC)cc(C(C)(C)C)c2O)c(O)c(C(C)(C)C)c1 | – | inactive | – | 17.8 µM (active) | 3.17 µM (active) |

| SMILES | Potency [1] | Potency [2] | Potency [3] | Potency [4] | Potency [5] |
| --- | --- | --- | --- | --- | --- |
| CN1CCN(CCC(=O)N2c3ccccc3Sc3ccc(C(F)(F)F)cc32)CC1 | – | – | 4.77 µM (active) | – | inactive |
| O=C1C=CC(=O)N1 | – | 32.6 µM (active) | inactive | inactive | inactive |
| CN(C)CCCOC1(Cc2ccccc2)CCCCCC1 | – | inactive | – | – | inactive |
| Cc1c(C)c2c(c(C)c1O)CCC(C)(COc1ccc(CC3SC(=O)NC3=O)cc1)O2 (stereo not given) | – | inactive | inactive | – | 5.03 µM (active) and 4.9 µM (active) |
| CCCCCCCC/C=C/CCCCCCCC1=NCCN1CCO | – | – | – | 31.7 µM (active) | 25.2 µM (active) |
| O=C(c1ccc(F)cc1)C1CCN(CCn2c(=O)[nH]c3ccccc3c2=O)CC1 | – | inactive | 2.39 µM (active) | inactive | – |
| NC(=O)C1(N2CCCCC2)CCN(CCCN2c3ccccc3CCc3ccc(Cl)cc32)CC1 | – | inactive | 1.34 µM (active) | inactive | 7.76 µM (active) |
| Cc1onc(-c2c(Cl)cccc2Cl)c1C(=O)N[C@@H]1C(=O)N2[C@@H]1SC(C)(C)[C@@H]2C(=O)O | – | inactive | inactive | – | 13.8 µM (active) |
| COc1cccc(N)c1 | – | – | inactive | – | – |
| C1CCCC1 | – | – | inactive | inactive | inactive |
| COc1cc(-c2nc(NC(=O)c3cc4cc(C)cc(C)c4n3CC(=O)O)sc2CCC2CCCCC2)c(OC)cc1Cl | – | inactive | inactive | – | 51.7 µM (active) |
| CCc1cc(SCc2sc(-c3ccc(C(F)(F)F)cc3)nc2CN2CCN(c3ccc(OC)cc3)CC2)ccc1OCC(=O)O | – | inactive | 4.36 µM (active) | 11.2 µM (active) | 20 µM (active) |
| CC(C)=CCOc1ccc(/C=C/C(=O)c2ccc(OCC=C(C)C)cc2OCC(=O)O)cc1 | – | inactive | inactive | inactive | 15.5 µM (active) |
| CCN(C(=O)c1cc(C)cc(OC[C@H](C)Nc2ccncc2)c1)C(C)C | – | inactive | 17.2 µM (active) | 0.992 µM (active) | 7.02 µM (active) |
| CSc1ccc(C(=O)c2[nH]c(=O)[nH]c2C)cc1 | – | – | inactive | inactive | inactive |
| CCOc1nc2cccc(C(=O)OC(C)OC(=O)OC3CCCCC3)c2n1Cc1ccc(-c2ccccc2-c2nn[nH]n2)cc1 (stereo not given) | – | inactive | inactive | – | 10 µM (active) |
| O=C(O)c1ccc(Cl)c(Cl)c1 | – | – | inactive | inactive | inactive |

— PubChem BioAssay (Tox21)
